According to PubChem BioAssay AID1159580 (chemical genetic matrix, 2015):
In all, about 5,500 compounds went through this assay and about 2,000 (36%) were called active. Inconclusive results (about 18%) are left out. Rule as the data show it: active = normalized growth mostly below about 0.91 (no sharp cut-off); inconclusive = no clear call, values can overlap the other calls; inactive = mostly above about 0.92. The list shows a part of the results.

Assay: chemical genetic growth profiling, strain panel (AID 1159580);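 also: tested at 20 µM; growth read once vehicle control cultures reached saturation at 30 °C; 1 = growth at the plate median or of vehicle wells; lower values mean less growth of the strain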
Conditions: growth OD

Measured: normalized growth

C=C1C2CC[C@@]3(C)[C@H](c4ccoc4)OC(=O)C[C@]13O[C@H]1CC(O)C(C)(C)C(CC(=O)OC)[C@@]21C (stereo not given in full)
inactive: S. cerevisiae deletion strains, locus YJL187C, strain SWE1, active compounds read low 0.971 | S. cerevisiae deletion strains, locus YJR043C, strain POL32, active compounds read low 1.01 | S. cerevisiae deletion strains, locus YJR066W, strain TOR1, active compounds read low 0.922 | S. cerevisiae deletion strains, locus YKL009W, strain mrt4, active compounds read low 1 | S. cerevisiae deletion strains, locus YKL068W, active compounds read low 1.01 | S. cerevisiae deletion strains, locus YKL085W, strain MDH1 (second series), active compounds read low 0.999 | S. cerevisiae deletion strains, locus YKL085W, strain MDH1, active compounds read low 0.999 | S. cerevisiae deletion strains, locus YKL160W, strain elf1, active compounds read low 0.984 | S. cerevisiae deletion strains, locus YKL190W, strain CNB1, active compounds read low 0.987 | S. cerevisiae deletion strains, locus YKR001C, strain vps1, active compounds read low 0.999 | S. cerevisiae deletion strains, locus YKR026C, strain gcn3, active compounds read low 0.985 | S. cerevisiae deletion strains, locus YKR091W, strain srl3, active compounds read low 0.965 | S. cerevisiae deletion strains, locus YLL001W, strain dnm1, active compounds read low 0.989 | S. cerevisiae deletion strains, locus YLL026W, active compounds read low 0.974 | S. cerevisiae deletion strains, locus YLL041C, strain sdh2, active compounds read low 0.971 | S. cerevisiae deletion strains, locus YLR027C, strain aat2, active compounds read low 0.99 | S. cerevisiae deletion strains, locus YLR039C, strain RIC1, active compounds read low 0.963 | S. cerevisiae deletion strains, locus YLR058C, strain SHM2, active compounds read low 1 | S. cerevisiae deletion strains, locus YLR102C, strain apc9, active compounds read low 1.01 | S. cerevisiae deletion strains, locus YLR113W, strain HOG1, active compounds read low 0.996 | S. cerevisiae deletion strains, locus YLR221C, strain rsa3, active compounds read low 0.981 | S. cerevisiae deletion strains, locus YLR258W, strain gsy2, active compounds read low 0.977 | S. cerevisiae deletion strains, locus YLR262C, strain YPT6 (second series), active compounds read low 0.925 | S. cerevisiae deletion strains, locus YLR268W, strain sec22, active compounds read low 1.01 | S. cerevisiae deletion strains, locus YLR320W, strain mms22, active compounds read low 0.97 | S. cerevisiae deletion strains, locus YLR342W, strain FKS1 (second series), active compounds read low 1.02 | S. cerevisiae deletion strains, locus YLR342W, strain FKS1, active compounds read low 0.971 | S. cerevisiae deletion strains, locus YLR357W, strain rsc2, active compounds read low 0.998 | S. cerevisiae deletion strains, locus YLR370C, strain arc18, active compounds read low 0.981 | S. cerevisiae deletion strains, locus YLR371W, strain rom2, active compounds read low 1.02 | S. cerevisiae deletion strains, locus YLR384C, strain iki3, active compounds read low 0.964 | S. cerevisiae deletion strains, locus YLR418C, strain cdc73, active compounds read low 0.998 | S. cerevisiae deletion strains, locus YML016C, strain PPZ1, active compounds read low 1.01 | S. cerevisiae deletion strains, locus YML032C, strain rad52, active compounds read low 1.03 | S. cerevisiae deletion strains, locus YML120C, strain ndi1, active compounds read low 0.99 | S. cerevisiae deletion strains, locus YML124C, strain tub3, active compounds read low 1.01 | S. cerevisiae deletion strains, locus YMR058W, strain fet3, active compounds read low 0.97 | S. cerevisiae deletion strains, locus YMR078C, strain ctf18, active compounds read low 1.01 | S. cerevisiae deletion strains, locus YMR125W, strain sto1, active compounds read low 0.972 | S. cerevisiae deletion strains, locus YMR129W, active compounds read low 0.989 | S. cerevisiae deletion strains, locus YMR205C, strain PFK2, active compounds read low 0.962 | S. cerevisiae deletion strains, locus YMR223W, strain ubp8, active compounds read low 1.01 | S. cerevisiae deletion strains, locus YMR231W, strain pep5, active compounds read low 0.971 | S. cerevisiae deletion strains, locus YMR307W, strain GAS1, active compounds read low 1.06 | S. cerevisiae deletion strains, locus YNL067W, strain RPL9B, active compounds read low 1.01 | S. cerevisiae deletion strains, locus YNL071W, strain lat1, active compounds read low 0.974 | S. cerevisiae deletion strains, locus YNL183C, strain NPR1, active compounds read low 0.974 | S. cerevisiae deletion strains, locus YNL209W, strain ssb2, active compounds read low 0.979 | S. cerevisiae deletion strains, locus YNL233W, strain BNI4, active compounds read low 0.972 | S. cerevisiae deletion strains, locus YNL248C, strain rpa49, active compounds read low 0.971 | S. cerevisiae deletion strains, locus YNL250W, strain rad50, active compounds read low 1.02 | S. cerevisiae deletion strains, locus YNL271C, strain bni1, active compounds read low 1.01 | S. cerevisiae deletion strains, locus YNL298W, strain CLA4, active compounds read low 1.01 | S. cerevisiae deletion strains, locus YNL307C, strain MCK1, active compounds read low 1.01 | S. cerevisiae deletion strains, locus YNL322C, strain KRE1 (second series), active compounds read low 0.985 | S. cerevisiae deletion strains, locus YNR049C, strain mso1, active compounds read low 0.969 | S. cerevisiae deletion strains, locus YNR052C, strain pop2, active compounds read low 1.02 | S. cerevisiae deletion strains, locus YOL012C, strain htz1 1.88 | S. cerevisiae deletion strains, locus YOL147C, strain pex11, active compounds read low 1.02 | S. cerevisiae deletion strains, locus YOR001W, strain rrp6, active compounds read low 0.969 | S. cerevisiae deletion strains, locus YOR061W, strain CKA2, active compounds read low 1 | S. cerevisiae deletion strains, locus YOR069W, strain VPS5, active compounds read low 1.01 | S. cerevisiae deletion strains, locus YOR070C, strain gyp1, active compounds read low 0.978 | S. cerevisiae deletion strains, locus YOR080W, strain dia2, active compounds read low 0.979 | S. cerevisiae deletion strains, locus YOR083W, strain WHI5, active compounds read low 0.981 | S. cerevisiae deletion strains, locus YOR106W, strain vam3, active compounds read low 0.955 | S. cerevisiae deletion strains, locus YOR136W, strain idh2, active compounds read low 1.02 | S. cerevisiae deletion strains, locus YOR144C, strain elg1, active compounds read low 1.03 | S. cerevisiae deletion strains, locus YOR184W, strain ser1, active compounds read low 1.01 | S. cerevisiae deletion strains, locus YOR231W, strain MKK1, active compounds read low 0.991 | S. cerevisiae deletion strains, locus YOR265W, strain rbl2, active compounds read low 0.986 | S. cerevisiae deletion strains, locus YOR270C, strain vph1, active compounds read low 0.878 | S. cerevisiae deletion strains, locus YOR290C, strain snf2, active compounds read low 0.987 | S. cerevisiae deletion strains, locus YOR316C, strain cot1, active compounds read low 1.01 | S. cerevisiae deletion strains, locus YPL051W, strain arl3, active compounds read low 0.975 | S. cerevisiae deletion strains, locus YPL078C, strain atp4, active compounds read low 0.981 | S. cerevisiae deletion strains, locus YPL106C, strain sse1, active compounds read low 0.973 | S. cerevisiae deletion strains, locus YPL240C, strain hsp82, active compounds read low 0.98 | S. cerevisiae deletion strains, locus YPL256C, strain CLN2, active compounds read low 0.939 | S. cerevisiae deletion strains, locus YPR119W, strain clb2, active compounds read low 1.02 | S. cerevisiae deletion strains, locus YPR141C, strain kar3, active compounds read low 1.02 | S. cerevisiae deletion strains, locus YPR163C, strain tif3, active compounds read low 1.02 | S. cerevisiae deletion strains, locus YPR167C, strain met16, active compounds read low 1.01 | S. cerevisiae deletion strains, strain wtn01, active compounds read low 1.01 | S. cerevisiae strains, strain wild type, active compounds read low 0.998
